Results reported in PubChem BioAssay (NCATS).
Records with an inconclusive call do not appear. A call without a number means that no potency is given here. Values without a mark were called inactive. Activity calls are given as the source filed them. Calls come from the whole dose curve; as a rule, active = well fitted curve in the direction sought with a large enough effect; inconclusive = small, poorly fitted or top-dose-only effect, or another doubt; inactive = no such curve, though single readings can be large; an effect the other way counts as inactive or inconclusive.

How the values were obtained:
[1] = biological target: Rap guanine nucleotide exchange factor 3 (Homo sapiens) (UniProt O95398); assay: Confirmatory qHTS for antagonist of cAMP-regulated guanine nucleotide exchange factor 3 (EPAC1) (AID 1645880); note: nearly all actives have a fitted effect of over 55% in size; note: potency is the fitted concentration of half-maximal effect
Chain of Rap guanine nucleotide exchange factor 3 (Homo sapiens) (O95398 whole entry, looked up): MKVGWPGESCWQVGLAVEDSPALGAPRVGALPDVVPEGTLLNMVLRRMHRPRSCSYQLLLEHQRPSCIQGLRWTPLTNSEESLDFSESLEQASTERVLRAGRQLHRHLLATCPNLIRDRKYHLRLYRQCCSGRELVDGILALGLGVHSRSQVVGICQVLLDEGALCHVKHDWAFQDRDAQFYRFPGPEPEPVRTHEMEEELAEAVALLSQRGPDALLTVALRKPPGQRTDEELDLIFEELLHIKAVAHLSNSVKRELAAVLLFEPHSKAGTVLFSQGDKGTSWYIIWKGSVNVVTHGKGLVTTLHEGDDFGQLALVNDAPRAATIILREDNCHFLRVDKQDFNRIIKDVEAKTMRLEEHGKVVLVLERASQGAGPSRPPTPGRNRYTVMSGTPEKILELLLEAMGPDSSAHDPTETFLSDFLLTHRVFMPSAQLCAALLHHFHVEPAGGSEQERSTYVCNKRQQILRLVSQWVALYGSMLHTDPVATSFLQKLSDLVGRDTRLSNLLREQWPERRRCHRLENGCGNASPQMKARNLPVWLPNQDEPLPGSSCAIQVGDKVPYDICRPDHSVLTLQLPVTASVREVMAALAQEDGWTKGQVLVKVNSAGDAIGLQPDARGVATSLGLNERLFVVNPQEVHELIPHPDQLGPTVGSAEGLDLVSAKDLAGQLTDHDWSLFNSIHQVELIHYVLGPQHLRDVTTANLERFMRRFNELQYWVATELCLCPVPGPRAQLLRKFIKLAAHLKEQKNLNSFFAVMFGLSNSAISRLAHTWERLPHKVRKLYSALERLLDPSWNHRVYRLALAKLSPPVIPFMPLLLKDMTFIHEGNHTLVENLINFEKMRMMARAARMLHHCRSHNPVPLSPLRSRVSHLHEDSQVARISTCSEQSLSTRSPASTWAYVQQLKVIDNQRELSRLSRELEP
Summary of the method: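 Nucleotide exchange uses 100 nM EPAC1, 250 nM RAP1B-BODIPY-GDP and 50 uM GDP, with compounds in a concentration-titration series. After 5 min at room temperature, fluorescence (480 nm ex/540 nm em) is read every 5 min for 30 min. Data are normalized to control ATA and DMSO.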

[2] = biological target: Rap guanine nucleotide exchange factor 3 (Homo sapiens) (UniProt O95398); assay: Confirmatory qHTS for agonist of cAMP-regulated guanine nucleotide exchange factor 3 (EPAC1) (AID 1645881); note: nearly all actives have a fitted effect of over 75% in size; note: potency is the fitted concentration of half-maximal effect;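 for activation: EPAC1 catalysed release of BODIPY-GDP from Rap1B seen as fluorescence loss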
[3] = biological target: Rap guanine nucleotide exchange factor 4 (Homo sapiens) (UniProt Q8WZA2); assay: Confirmatory qHTS for agonist of cAMP-regulated guanine nucleotide exchange factor 4 (EPAC2) (AID 1645884);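 note: nucleotide exchange releases bodipy-GDP from Rap1 and this lowers its fluorescence; nearly all actives have a fitted effect of over 65% in size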; note: potency is the fitted concentration of half-maximal effect
Chain of Rap guanine nucleotide exchange factor 4 (Homo sapiens) (Q8WZA2 whole entry, looked up): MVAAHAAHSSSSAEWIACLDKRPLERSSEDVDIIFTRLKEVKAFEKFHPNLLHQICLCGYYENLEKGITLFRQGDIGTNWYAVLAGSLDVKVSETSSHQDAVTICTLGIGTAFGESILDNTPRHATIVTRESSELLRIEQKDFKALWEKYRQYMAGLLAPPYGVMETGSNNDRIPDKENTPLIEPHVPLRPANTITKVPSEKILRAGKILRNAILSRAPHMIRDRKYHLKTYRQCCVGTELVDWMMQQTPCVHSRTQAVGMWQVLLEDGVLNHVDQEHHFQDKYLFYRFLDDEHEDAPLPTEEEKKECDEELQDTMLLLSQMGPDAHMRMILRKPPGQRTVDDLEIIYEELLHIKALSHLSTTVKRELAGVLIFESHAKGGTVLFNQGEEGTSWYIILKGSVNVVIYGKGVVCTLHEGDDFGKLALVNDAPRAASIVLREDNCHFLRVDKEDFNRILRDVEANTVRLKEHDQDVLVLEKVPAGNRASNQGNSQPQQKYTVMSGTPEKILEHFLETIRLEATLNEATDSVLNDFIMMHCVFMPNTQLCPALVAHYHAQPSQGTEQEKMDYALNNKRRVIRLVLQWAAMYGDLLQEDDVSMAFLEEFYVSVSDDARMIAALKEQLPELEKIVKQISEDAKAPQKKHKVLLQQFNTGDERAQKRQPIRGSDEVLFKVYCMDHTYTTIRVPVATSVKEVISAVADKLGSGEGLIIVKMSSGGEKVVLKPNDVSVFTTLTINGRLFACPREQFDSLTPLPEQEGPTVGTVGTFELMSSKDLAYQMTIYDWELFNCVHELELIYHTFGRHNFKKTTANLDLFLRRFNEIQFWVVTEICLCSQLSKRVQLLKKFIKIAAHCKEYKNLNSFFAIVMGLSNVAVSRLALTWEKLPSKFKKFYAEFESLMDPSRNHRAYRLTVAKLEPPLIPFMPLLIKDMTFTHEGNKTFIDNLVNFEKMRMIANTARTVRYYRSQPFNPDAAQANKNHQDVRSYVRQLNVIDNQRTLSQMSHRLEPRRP

[4] = biological target: Rap guanine nucleotide exchange factor 4 (Homo sapiens) (UniProt Q8WZA2); assay: Confirmatory qHTS for antagonist of cAMP-regulated guanine nucleotide exchange factor 4 (EPAC2) (AID 1645885); note: nearly all actives have a fitted effect of over 25% in size; note: potency is the fitted concentration of half-maximal effect
[5] = biological target: Rap guanine nucleotide exchange factor 3 (Homo sapiens) (UniProt O95398); assay: Counterscreen qHTS for antagonist of cAMP-regulated guanine nucleotide exchange factor 3 (EPAC1) (AID 1645888);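 note: fluorescence loss as bound BODIPY-GDP is released from Rap1B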
Summary of the method: (§1)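 Rap1B–BODIPY-GDP (250 nM) with 50 uM GDP; compounds pin-transferred to 9.74 nM–152 uM final (activator) or from 7.32 nM upwards (inhibitor). Fluorescence Ex/Em 480/540 nm read at 5 and 30 min, then after adding cAMP or buffer, at room temperature.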

[6] = biological target: Rap guanine nucleotide exchange factor 3 (Homo sapiens) (UniProt O95398); assay: Counterscreen qHTS for agonist of cAMP-regulated guanine nucleotide exchange factor 3 (EPAC1) (AID 1645889); note: nearly all actives have a fitted effect of over 40% in size; note: potency is the fitted concentration of half-maximal effect
Summary of the method: as §1

Row | Structure (SMILES) | Potency [1] | Potency [2] | activation [3] | Potency [4] | activity change, negative = inhibition [5] | activation [6] | Potency [3] | Potency [5] | Potency [6]
1 | CN(C)c1ccccc1C(=O)N1CCCC(C(=O)c2ccc3ccccc3c2)C1 (stereo not given) | inactive | inactive | 10.4% [at 17.1 µM, percent relative to cAMP agonist control] | inactive | -1.02% [at 30.8 µM] | 21.4% [at 30.8 µM] | – | – | –
2 | CCCn1c(N)c(C(=O)CSc2n[nH]c(-c3ccc(C)cc3)n2)c(=O)[nH]c1=O | inactive | inactive | – | inactive | – | – | inactive | inactive | inactive
3 | CSc1ccccc1NC(=O)COc1ccccc1C | inactive | inactive | 11.3% [at 17.1 µM, percent relative to cAMP agonist control] | inactive | -1.84% [at 30.8 µM] | 4.86% [at 30.8 µM] | – | – | –
4 | CC(=O)N1c2ccc(S(=O)(=O)NCCc3ccccc3)cc2CC1C (stereo not given) | inactive | inactive | – | inactive | – | – | inactive | inactive | inactive
5 | CCOC(=O)c1sc(N=NC2=C(O)CCCC2=O)c(C(=O)OCC)c1C | 8.91 µM (active) | inactive | -2.58% [at 17.1 µM, percent relative to cAMP agonist control] | inactive | -17% [at 30.8 µM] | 6.27% [at 30.8 µM] | – | – | –
6 | CC(=O)N1CCc2cc(CNC(=O)c3ccccc3Br)ccc21 | inactive | inactive | – | inactive | – | – | inactive | inactive | inactive
7 | COC(=O)C(CC(=O)c1ccc(C)cc1)n1cccn1 (stereo not given) | inactive | inactive | – | inactive | – | – | inactive | inactive | inactive
8 | COc1cc2c(cc1OC)C(c1ccccc1Cl)N(C)CC2 (stereo not given) | inactive | inactive | 2.32% [at 17.1 µM, percent relative to cAMP agonist control] | inactive | 3.04% [at 30.8 µM] | 9.1% [at 30.8 µM] | – | – | –
9 | COc1ccccc1/C=C/C=C1\Oc2c(ccc(O)c2CN2CCN(CCO)CC2)C1=O | inactive | 100 µM (active) | – | 84.9 µM (active) | – | – | 100 µM (active) | inactive | 39.8 µM (active)
10 | O=C1CC(c2ccccc2C(F)(F)F)c2c(c3ccccc3[nH]c2=O)O1 (stereo not given) | inactive | inactive | – | inactive | – | – | inactive | inactive | inactive
11 | CCCN1C(=O)c2cc(C(=O)Nc3ccccc3CC)ccc2C1O (stereo not given) | inactive | inactive | – | inactive | – | – | inactive | inactive | inactive
12 | O=C(C[n+]1cc(Br)cc2ccccc21)c1ccc(F)cc1 | inactive | inactive | 1.58% [at 17.1 µM, percent relative to cAMP agonist control] | inactive | 9.18% [at 30.8 µM] | 21% [at 30.8 µM] | – | – | –
13 | COc1cccc(/C=C2\SC(=S)N(NS(=O)(=O)c3ccccc3)C2=O)c1OC | 33.8 µM (active) | inactive | – | 37.9 µM (active) | – | – | inactive | inactive | inactive
14 | COc1nc(C)cc(C)c1S(=O)(=O)c1ccccc1C | inactive | inactive | – | inactive | – | – | inactive | inactive | inactive
15 | CN1CCN(S(=O)(=O)c2ccc(Nc3ccc(F)cc3)nc2)CC1 | inactive | inactive | 6.27% [at 17.1 µM, percent relative to cAMP agonist control] | inactive | -5.53% [at 30.8 µM] | 16.5% [at 30.8 µM] | – | – | –
16 | CCCCn1c(N)c(N(CC(C)C)C(=O)C2CCN(C(=O)c3ccc(Cl)cc3)CC2)c(=O)[nH]c1=O | inactive | inactive | – | inactive | – | – | inactive | inactive | inactive
17 | CCc1nc2c(OCCOc3ccc(F)cc3)cccn2c1N(C)C(=O)c1ccc(OC)cc1 | inactive | inactive | 3.55% [at 17.1 µM, percent relative to cAMP agonist control] | inactive | -15.6% [at 30.8 µM] | 11.5% [at 30.8 µM] | – | – | –
18 | COc1cc2cncc(Cc3ccc(Cl)cc3)c2cc1OC | inactive | inactive | – | inactive | – | – | inactive | inactive | inactive
19 | O=C(COc1ccc(F)cc1)Nc1nccs1 | inactive | inactive | – | inactive | – | – | inactive | inactive | inactive
20 | Cc1nnc(N/N=C\c2ccc(-c3ccccc3[N+](=O)[O-])o2)n1N | inactive | inactive | 4.31% [at 17.1 µM, percent relative to cAMP agonist control] | inactive | 7.63% [at 30.8 µM] | 36.2% [at 30.8 µM] | – | – | –

Row | Structure (SMILES) | Potency [1] | Potency [2] | activation [3] | Potency [4] | activity change, negative = inhibition [5] | activation [6] | Potency [3] | Potency [5] | Potency [6]
21 | Cc1ccc(C(C)C)cc1OCC(=O)NC1CCCCCCC1 | inactive | inactive | -1.54% [at 17.1 µM, percent relative to cAMP agonist control] | inactive | -15.5% [at 30.8 µM] | -2.78% [at 30.8 µM] | – | – | –
22 | COc1ccc(/C=C(/NC(=O)c2ccccc2)C(=O)N/N=C/c2ccncc2)c(OC)c1 | inactive | inactive | 2.49% [at 17.1 µM, percent relative to cAMP agonist control] | inactive | 28.5% [at 30.8 µM] | 12.1% [at 30.8 µM] | – | – | –
23 | CN(CCc1ccccn1)C(=O)Nc1ccc(F)cc1 | inactive | inactive | – | inactive | – | – | inactive | inactive | inactive
24 | CCN(CC)c1ccc2oc(=O)c(C)nc2c1 | inactive | 100 µM (active) | – | 75.7 µM (active) | – | – | 100 µM (active) | inactive | 39.8 µM (active)
25 | Cc1ccc(OCCC(=O)OCC(=O)NNC(=O)c2ccccc2)cc1 | inactive | inactive | 0.0575% [at 17.1 µM, percent relative to cAMP agonist control] | inactive | -6.38% [at 30.8 µM] | 0.419% [at 30.8 µM] | – | – | –
26 | CCCCC1=CC2=CC(=O)C(C)(OC(=O)C3CCCC3)C(=O)C2=CO1 (stereo not given) | 39.8 µM (active) | inactive | 1.4% [at 17.1 µM, percent relative to cAMP agonist control] | inactive | -20.6% [at 30.8 µM] | 18% [at 30.8 µM] | – | – | –
27 | O=c1oc(-c2ccccc2)c(-c2ccccc2)c2ccccc12 | inactive | inactive | – | inactive | – | – | inactive | inactive | inactive
28 | CN[C@@H](CO)C(=O)NC[C@H]1O[C@@H](n2cnc3c(N)ncnc32)[C@H](O)[C@@H]1O | inactive | inactive | – | inactive | – | – | inactive | inactive | inactive
29 | O=C(O)c1cc(N/N=C/c2ccncc2)ccc1Cl | inactive | inactive | 1.56% [at 17.1 µM, percent relative to cAMP agonist control] | inactive | -14% [at 30.8 µM] | 24.2% [at 30.8 µM] | – | – | –
30 | O=C(NS(=O)(=O)c1ccc2ccc(S(=O)(=O)NCCSc3ccccc3)cc2c1)c1cccc2ccccc12 | 42.6 µM (active) | inactive | – | 67.5 µM (active) | – | – | inactive | inactive | inactive
31 | CCOC(=O)C1CCN(C(=O)c2cccc(S(=O)(=O)N(CC)c3ccccc3)c2)CC1 | inactive | inactive | – | inactive | – | – | inactive | inactive | inactive
32 | N#CC(C(=O)NCc1ccco1)c1nc2ccccc2nc1N1CCOCC1 (stereo not given) | inactive | inactive | 4.26% [at 17.1 µM, percent relative to cAMP agonist control] | inactive | -11.6% [at 30.8 µM] | 19.4% [at 30.8 µM] | – | – | –
33 | O=C1c2ccccc2C(=O)N1c1nc(-c2cccs2)cs1 | 4.78 µM (active) | inactive | – | 60.1 µM (active) | – | – | inactive | inactive | inactive
34 | COc1cccc(CN2CC(O)=C(c3nc(-c4ccc(Cl)cc4)cs3)C2=N)c1 | inactive | inactive | 0.958% [at 17.1 µM, percent relative to cAMP agonist control] | inactive | -19.7% [at 30.8 µM] | 0.754% [at 30.8 µM] | – | – | –
35 | Cc1ccc(/C=C/C(=O)Nc2ccc(S(=O)(=O)Nc3cc(C)nc(C)n3)cc2)cc1 | inactive | inactive | – | inactive | – | – | inactive | inactive | inactive
36 | CCN(CC)c1ccc(C(=O)OCC(=O)NCC2CCCO2)cc1 (stereo not given) | inactive | inactive | 4.19% [at 17.1 µM, percent relative to cAMP agonist control] | inactive | -1.2% [at 30.8 µM] | 25.8% [at 30.8 µM] | – | – | –
37 | O=[N+]([O-])c1cc([N+](=O)[O-])c2oc(-c3ccccc3)c(Br)c2c1O | 2.69 µM (active) | inactive | – | 3.01 µM (active) | – | – | inactive | inactive | inactive
38 | Cc1ccc(S(=O)(=O)N2CCN(C(=O)CC(C)n3nc(C)c(Cl)c3C)CC2)cc1 (stereo not given) | inactive | inactive | 1.58% [at 17.1 µM, percent relative to cAMP agonist control] | inactive | 13.5% [at 30.8 µM] | 6.22% [at 30.8 µM] | – | – | –
39 | COc1cc(Cl)c(C)cc1NC(=O)c1ccc(CN2C(=O)CCn3nc(C)cc32)cc1 | inactive | inactive | – | inactive | – | – | inactive | inactive | inactive
40 | Cc1ccc(S(=O)(=O)N2[C@@H](c3ccc(Cl)cc3)C(C(=O)O)=CC[C@H]2c2ccc(C(C)C)cc2)cc1 | 42.6 µM (active) | inactive | – | inactive | – | – | inactive | inactive | inactive
